Yeast superoxide = reduction of superoxide in aged yeast, primary screen, HTS | hit rate 0.18% among 330,000 | S. cerevisiae aged cells, superoxide DHE fluorescence; stronger effect = lower value | superoxide response (% of plate mean), % at 10 µM;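 active = superoxide response under a set limit, about three screen SD below normal, cut at about 65% in these data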;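 note: yeast aged for seven days with compound at 30 °C before DHE staining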
LANA-H2B inh = blockers of LANA interaction with H2A/H2B – biochemical, FP readout, HTS, primary screen; cell-free LANA-H2A/H2B peptide, fluorescence polarization; inhibition, % (no concentration beside the values); hit rate 0.6% among 320,000; in the data active = inhibition mostly above about 10%, no sharp cut-off; inactive = mostly below about 6.7%
HIF act = HIF pathway transcriptional activators, primary screen, cell-based, U2OS HRE-luciferase, luminescence; U2OS HRE-luciferase reporter; normalized: DMSO 0%, desferrioxamine 100%; hit rate 0.32% among 300,000; AID 1910, 2009; activation, % at 7.5 µM (by protocol);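 active = mean activation of at least 10% of the iron chelator positive control signal, with at least half of replicates also reaching 10%; inconclusive = mean and replicate majority disagree about reaching 10%; inactive = mean and most replicates under 10%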
HDAC3 inh = HDAC3 deacetylase inhibitors, primary screen, biochemical, fluorescence, cell-free homogeneous; hit rate 0.15% among 320,000; inhibition, % at 8.3 µM; recombinant HDAC3, fluorogenic peptide/trypsin coupled; AID 2718, 2010; Histone deacetylase 3 (Homo sapiens), O15379; in the data active = inhibition above about 26%, passing the limit was not always enough; inconclusive = no clear call, values can overlap the other calls
Target sequence (O15379 whole entry, looked up): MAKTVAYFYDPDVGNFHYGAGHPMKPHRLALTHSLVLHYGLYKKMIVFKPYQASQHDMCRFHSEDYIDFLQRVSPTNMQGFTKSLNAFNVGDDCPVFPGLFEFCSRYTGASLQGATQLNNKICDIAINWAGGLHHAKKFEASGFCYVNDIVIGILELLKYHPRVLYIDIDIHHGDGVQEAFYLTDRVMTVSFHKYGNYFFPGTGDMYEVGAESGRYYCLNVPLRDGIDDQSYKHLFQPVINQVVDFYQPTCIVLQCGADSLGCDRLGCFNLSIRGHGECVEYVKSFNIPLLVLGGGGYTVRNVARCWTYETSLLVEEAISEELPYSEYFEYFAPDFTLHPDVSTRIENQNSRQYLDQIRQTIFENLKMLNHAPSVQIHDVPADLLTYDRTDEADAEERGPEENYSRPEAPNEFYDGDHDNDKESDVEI
Numbers stand for hits; i = inactive; ? = inconclusive; nt = no result shown; + = active, no number. Most compounds without a hit are left out; they make up all but 1.2% or so of the library.

SMILES	Yeast superoxide	LANA-H2B inh	HIF act	HDAC3 inh
COc1ccc(C(=O)CCN2CCCCCC2)cc1	i	12.2	i	i
C=CCN(c1ccccc1)S(=O)(=O)c1cccc(C(=O)NCc2ccco2)c1	i	i	nt	i
Cc1cccc(CC2CC(=O)N(c3ccc(C)cc3Br)C2=O)c1 (stereo unspecified)	i	26	i	i
c1ccc(CNc2ccc(N3CCOCC3)cc2)cc1	i	17.3	nt	i
CCOc1ccc(NS(=O)(=O)c2ccc(C(=O)N3CCC3)cc2)cc1	i	i	i	i
COc1cc(NC2c3ccccc3C(=O)N2Cc2ccc3c(c2)OCO3)cc(OC)c1 (stereo unspecified)	i	i	i	i
C=CCNC(=S)N1CCN(Cc2ccccc2)CC1	i	18.1	i	i
CC(C)[C@H](NC(=O)[C@@H]1Cc2ccccc2CN1)C(=O)Nc1ccc2c(c1)OCO2	i	i	i	i
CC(OC(=O)c1cccc(-n2cnnn2)c1)C(=O)N(C)c1ccccc1 (stereo unspecified)	i	i	i	i
CC(C)NC(=O)Nc1ccc2c(c1)C(=O)N([C@H](C)CO)C[C@H](C)[C@@H](CN(C)C(=O)Nc1ccc(C(F)(F)F)cc1)O2	i	+	nt	i
CCCCCCc1cc2cc(-c3nnc(-c4ccccc4OC)o3)c(=O)oc2cc1O	i	10.3	i	i
O=C1NC(=O)/C(=C\c2ccc(Oc3ccc([N+](=O)[O-])cn3)cc2)S1	i	i	i	i
O=C(Nc1ccccc1O)c1ccc(C(=O)c2ccccc2)o1	i	i	i	48.1
COc1cccc2nc3cc(C)c(C)cc3nc12	62.7	i	i	i
O=C(c1cncs1)N1CCCC(CNS(=O)(=O)c2cccs2)C1 (stereo unspecified)	i	i	i	i
COC(=O)c1cc(C(=O)OCC(=O)Nc2ccccc2OC(F)F)cc([N+](=O)[O-])c1	i	i	i	i
O=S(=O)(c1ccc2c(c1)OCCO2)C1CCC(S(=O)(=O)c2c(F)cccc2F)CC1 (stereo unspecified)	i	i	nt	40
CCOC(=O)C(=O)/C(C#N)=C/Nc1ccc(F)cc1	i	i	i	i
COc1cc(NC(=O)[C@H]2CSCN2C(=O)[C@@H]2CCC(=O)N2)cc(OC)c1OC	i	14	i	i
O=C(Nc1ccc(NC(=O)c2ccco2)c(Cl)c1)c1ccccc1	i	21.4	i	i
Cc1cc(=O)n2[nH]c(-c3ccccc3)cc2n1	i	i	i	i
Cc1ccc(C2=CC(c3cccs3)n3nnnc3N2)cc1 (stereo unspecified)	i	23.0	i	i
COc1ccc(CNC(=O)C(=O)NCC2OCCN2S(=O)(=O)c2ccc(OC)c(OC)c2)cc1 (stereo unspecified)	i	i	i	i
COc1ccc(C(C)(C)C)cc1NC(=O)CCc1c(C)noc1C	i	30.0	nt	i
CCOc1cc(C2C3=C(CCCC3=O)Nc3nc(C(=O)OC)nn32)ccc1OC (stereo unspecified)	i	20	i	i
SMILES	Yeast superoxide	LANA-H2B inh	HIF act	HDAC3 inh
COc1ccccc1/C=C/C(=O)NC(=S)Nc1ccccn1	i	8.0	i	i
CC(C)Oc1ccc(C(=O)Nc2ncn[nH]2)cc1	i	i	i	?
O=C(OCc1ccccc1)c1ccc2c(c1)-c1ccccc1C2=O	i	i	i	i
COc1ccc(C(=O)n2cnnc2N)cc1	i	i	i	81.0
CN(CC(=O)OCC(=O)NCc1ccccc1)S(=O)(=O)c1ccc(F)cc1	i	+	nt	i
COc1ccc(C(=O)COC(=O)CCc2nc3ccccc3[nH]c2=O)cc1Br	i	i	i	i
COC(=O)C(/C=N/OCc1ccc([N+](=O)[O-])cc1)NC(=O)c1cccc(Cl)c1 (stereo unspecified)	i	i	i	44.3
COc1ccc(NC(=S)N2CCN(C(=O)c3ccccc3)CC2)cc1	i	i	58	i
CCCCc1cc(=O)oc2cc(OCC(=O)NCCN3CCOCC3)ccc12	i	15	i	i
COc1ccc(C(C)(C)C)cc1NC(=O)c1c(C)noc1C	i	i	i	i
Cc1cc(Cl)ccc1OCCCC(=O)NO	i	i	i	76.8
COc1ccccc1NC(=O)C(=N\O)/C(C)=N/O	i	i	i	i
O=C(NCC1CCCN1S(=O)(=O)c1cccs1)C(=O)Nc1ccc(F)cc1F (stereo unspecified)	i	i	i	i
CCCN1C=CC(=C/C=C(\C#N)C(=O)OCC)C=C1	i	i	i	30.4
COc1ccc(C(=O)n2nnc3ccccc32)cc1Br	i	i	i	95.7
O=C(NN=Cc1ccccc1C(=O)O)c1cccc(S(=O)(=O)Nc2cccc(C(F)(F)F)c2)c1	i	i	nt	i
Cc1cc(Cl)ccc1OCCCC(N)=O	i	i	i	i
CCN(CC)C(=O)c1cccc(NC(=O)C2=COCCO2)c1	i	18	nt	i
COc1cc(OC)cc(C(=O)N2CCC(C(=O)NCCc3ccccc3)CC2)c1	i	i	i	i
CCOc1ccc(S(=O)(=O)N2CCOCC2)cc1NC(=O)CN1C(=O)NC2(CCCCC2)C1=O	i	23.9	nt	i
CC(=O)N/C(=N\c1nc(C)cc(C)n1)Nc1ccccc1Cl	nt	nt	i	nt
COC(=O)c1cc(OC)nc(OC)c1	i	25	i	i
O=C(c1cccn2c(=O)c3cc4ccccc4cc3nc12)N1CCN(c2ccccc2)CC1	i	13.4	i	i
CCCC(C)c1nnc(NC(=O)CS(=O)(=O)Cc2ccccc2)s1 (stereo unspecified)	i	30.4	i	i
COCCn1c(-c2ccc(-c3ccccc3Cl)o2)nc2c1c(=O)[nH]c(=O)n2CC(C)C	i	i	i	i
SMILES	Yeast superoxide	LANA-H2B inh	HIF act	HDAC3 inh
Cc1ccc(O)c(CNc2ccc(S(=O)(=O)Nc3nccs3)cc2)c1	i	i	i	nt
COc1cc(OC)c(N(C)C(=O)c2cn(C)c(=O)c3cc(OC)c(OC)cc23)cc1Cl	i	i	i	53.9
COc1cc(NS(=O)(=O)c2cc(C)ccc2OC)c(OC)cc1Cl	i	i	i	i
c1ccc2c(c1)ccc1ncccc12	i	i	i	i
O=C(c1cccc(F)c1)N1CCCc2ccccc21	i	i	i	i
CCOc1ccc(OCCNC2CCCC2)cc1	i	i	i	i
CC(=O)N1CCC(=NNc2nc3ccccc3[nH]2)CC1	i	i	22	i
CC1CCC(NC(=O)CCNC(=O)c2ccc(Br)cc2)CC1 (stereo unspecified)	i	i	i	i
CCOc1ccccc1OCCNC1CCCC1	i	144.9	i	i
